Design in all cases: scale not given: direction of the effect not stated beside the values
For experiment [1], the target named is Protein translocase subunit SecA (Escherichia coli (strain K12)) (UniProt P10408). The experiment is described as follows: Assay to Identify E. coli SecA ATPase Inhibitors. To be noted: 30 µM. Type of experiment: functional.
The target of experiment [2] is T1, Ubiquitin-activating enzyme e1, putative (Leishmania donovani (strain BPK282A1)) (UniProt E9BSI1).
T1 sequence (whole entry): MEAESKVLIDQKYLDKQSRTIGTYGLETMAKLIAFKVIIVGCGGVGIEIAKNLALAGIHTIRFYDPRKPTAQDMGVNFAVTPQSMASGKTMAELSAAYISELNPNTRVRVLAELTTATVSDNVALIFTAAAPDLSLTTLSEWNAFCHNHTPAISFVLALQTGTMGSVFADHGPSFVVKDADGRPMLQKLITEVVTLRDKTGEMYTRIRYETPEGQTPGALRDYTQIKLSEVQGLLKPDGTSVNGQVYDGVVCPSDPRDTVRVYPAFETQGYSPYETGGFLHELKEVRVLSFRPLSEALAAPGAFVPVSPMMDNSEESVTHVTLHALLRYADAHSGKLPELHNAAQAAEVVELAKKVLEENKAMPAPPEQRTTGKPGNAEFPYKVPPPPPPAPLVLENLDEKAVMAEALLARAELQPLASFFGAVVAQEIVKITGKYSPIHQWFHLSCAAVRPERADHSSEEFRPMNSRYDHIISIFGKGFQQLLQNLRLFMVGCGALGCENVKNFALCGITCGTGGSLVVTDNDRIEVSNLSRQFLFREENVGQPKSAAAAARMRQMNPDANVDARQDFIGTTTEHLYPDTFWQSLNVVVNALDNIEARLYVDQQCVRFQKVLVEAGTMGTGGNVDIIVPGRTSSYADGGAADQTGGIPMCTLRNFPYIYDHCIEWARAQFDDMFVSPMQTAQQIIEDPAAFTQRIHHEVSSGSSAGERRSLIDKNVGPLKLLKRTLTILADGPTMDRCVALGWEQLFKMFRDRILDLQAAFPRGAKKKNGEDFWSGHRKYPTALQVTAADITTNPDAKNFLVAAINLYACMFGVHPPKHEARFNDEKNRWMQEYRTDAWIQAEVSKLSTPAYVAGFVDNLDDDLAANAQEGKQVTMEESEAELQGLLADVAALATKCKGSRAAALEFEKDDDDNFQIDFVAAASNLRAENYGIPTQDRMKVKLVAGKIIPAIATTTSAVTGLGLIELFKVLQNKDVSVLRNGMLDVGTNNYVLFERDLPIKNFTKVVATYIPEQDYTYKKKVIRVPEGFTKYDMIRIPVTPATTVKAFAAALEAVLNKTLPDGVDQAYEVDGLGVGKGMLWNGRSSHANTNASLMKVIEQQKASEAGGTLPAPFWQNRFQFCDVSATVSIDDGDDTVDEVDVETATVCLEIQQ
The experiment can be described thus: Leishmania donovani Ubiquitin Activating Enzyme (LdE1). To be noted: 30 µM. It is filed as functional.

Experiment [3] addresses AMP-activated protein kinase, AMPK (Homo sapiens) (UniProt P54646+O43741+P54619+Q9UGJ0+Q9Y478+Q13131+Q9UGI9). The experiment can be described thus: AMP-dependent Kinase enzyme assay. An in vitro enzyme assay that detects ADP turnover that is directly proportional to AMPK activity. This uses naive AMPK that is activated during the assay with MK-8722. It is filed as functional. To be noted: 30 µM.

In experiment [4] the target is Sialic acid-binding Ig-like lectin 9 (Homo sapiens) (UniProt Q9Y336). The experiment can be described thus: Hs-Siglec9 ALPHAscreen SOP 20170721. To be noted: 10 µM.
Chain of Sialic acid-binding Ig-like lectin 9 (Homo sapiens) (Q9Y336 whole entry): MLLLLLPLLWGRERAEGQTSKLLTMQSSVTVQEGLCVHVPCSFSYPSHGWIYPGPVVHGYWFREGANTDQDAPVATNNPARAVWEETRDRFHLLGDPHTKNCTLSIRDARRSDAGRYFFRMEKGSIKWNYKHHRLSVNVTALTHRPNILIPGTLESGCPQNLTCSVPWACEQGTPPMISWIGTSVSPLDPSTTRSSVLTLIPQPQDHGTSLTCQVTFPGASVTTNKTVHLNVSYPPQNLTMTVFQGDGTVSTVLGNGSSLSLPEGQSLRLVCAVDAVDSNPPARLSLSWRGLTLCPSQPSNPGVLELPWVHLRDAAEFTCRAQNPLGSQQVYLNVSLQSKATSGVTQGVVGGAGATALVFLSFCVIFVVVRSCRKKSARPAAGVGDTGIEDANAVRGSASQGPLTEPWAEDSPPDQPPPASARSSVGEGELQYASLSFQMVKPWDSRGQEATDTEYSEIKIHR
The test system of the next experiment is Trypanosoma cruzi. The experiment can be described thus: Trypanosoma cruzi phosphomannomutase and mannose-1-phosphate guanylyltransferase assay. It is filed as functional. To be noted: 10 µM.
For experiment [5], the target named is T2, Arginase-2, mitochondrial (Homo sapiens) (UniProt P78540).
T2 sequence (whole entry): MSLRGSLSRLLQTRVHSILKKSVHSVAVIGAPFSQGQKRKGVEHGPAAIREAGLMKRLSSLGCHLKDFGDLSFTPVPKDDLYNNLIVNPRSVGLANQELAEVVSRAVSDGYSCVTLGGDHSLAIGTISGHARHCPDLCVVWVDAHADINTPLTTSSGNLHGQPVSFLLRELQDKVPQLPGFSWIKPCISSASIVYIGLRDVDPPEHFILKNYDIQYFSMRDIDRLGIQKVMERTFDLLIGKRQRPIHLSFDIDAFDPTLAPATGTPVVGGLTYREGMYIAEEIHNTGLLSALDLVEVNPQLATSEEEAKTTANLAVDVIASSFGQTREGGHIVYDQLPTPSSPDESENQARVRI
The experiment is described as follows: in vitro enzyme assay to detect the production of urea directly proportional to the activity of Arginase II. Further: in the data most compounds retested in dose-response had high values. Type of experiment: functional. To be noted: 33.3 µM.

Experiment [6] deals with T3, Proteasome subunit beta (Trypanosoma cruzi) (UniProt O96673).
T3 sequence (whole entry): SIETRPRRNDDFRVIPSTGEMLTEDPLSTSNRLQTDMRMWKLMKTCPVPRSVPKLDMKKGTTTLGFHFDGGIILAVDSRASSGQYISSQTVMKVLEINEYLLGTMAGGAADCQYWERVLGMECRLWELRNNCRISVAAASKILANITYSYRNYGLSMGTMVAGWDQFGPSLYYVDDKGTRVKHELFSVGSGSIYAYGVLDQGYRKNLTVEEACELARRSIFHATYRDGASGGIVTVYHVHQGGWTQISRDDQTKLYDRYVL
The experiment can be described thus: Trypanosoma cruzi proteasome chymotrypsin-like activity (TcProtChymo) assay. Further: in the data most compounds retested in dose-response had high values. Type of experiment: functional. To be noted: 9.37 µM.

For a further experiment, the species on record is Homo sapiens. The experiment can be described thus: To identify inhibition of the IFN signalling (Jak-Stat) pathway via expression of an eGFP reporter gene under the control of an IFN-stimulated response element (ISRE) containing MxA promoter. Type of experiment: functional. To be noted: 30 µM.
For experiment [7], the target named is T4, Tyrosyl-tRNA synthetase, putative (Trypanosoma cruzi (strain CL Brener)) (UniProt Q4DSP6).
T4 sequence (whole entry): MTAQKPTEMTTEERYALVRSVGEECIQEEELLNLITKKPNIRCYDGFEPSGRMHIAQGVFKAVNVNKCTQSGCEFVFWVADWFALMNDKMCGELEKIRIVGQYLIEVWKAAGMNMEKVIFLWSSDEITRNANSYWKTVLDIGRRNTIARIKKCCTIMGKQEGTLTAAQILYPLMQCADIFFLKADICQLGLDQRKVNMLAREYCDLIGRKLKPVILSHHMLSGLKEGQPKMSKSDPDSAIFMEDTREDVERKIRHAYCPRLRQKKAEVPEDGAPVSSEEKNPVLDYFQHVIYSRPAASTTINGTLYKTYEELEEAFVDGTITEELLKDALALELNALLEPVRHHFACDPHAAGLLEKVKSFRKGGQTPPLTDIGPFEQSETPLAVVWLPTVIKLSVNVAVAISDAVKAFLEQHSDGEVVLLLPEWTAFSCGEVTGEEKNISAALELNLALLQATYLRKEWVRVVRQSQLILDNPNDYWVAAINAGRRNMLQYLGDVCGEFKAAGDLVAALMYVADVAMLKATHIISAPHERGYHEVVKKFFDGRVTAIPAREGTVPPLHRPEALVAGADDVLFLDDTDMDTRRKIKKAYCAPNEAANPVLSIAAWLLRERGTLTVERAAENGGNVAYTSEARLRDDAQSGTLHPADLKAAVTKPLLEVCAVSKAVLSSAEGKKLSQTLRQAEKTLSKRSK
The experiment can be described thus: Trypanosoma cruzi tyrosyl tRNA synthetase (TcYRS) _High Tyrosine SOP. Further: in the data most compounds retested in dose-response had high values. It is filed as functional. To be noted: 30 µM.

Experiment [8] has as its target T4, Tyrosyl-tRNA synthetase, putative (Trypanosoma cruzi (strain CL Brener)). The experiment is described as follows: Trypanosoma cruzi tyrosyl tRNA synthetase (TcYRS) SOP. It is filed as functional. To be noted: 30 µM.
For experiment [9], the target named is Chromo domain-containing protein 1 (Saccharomyces cerevisiae (strain ATCC 204508 / S288c) (Baker's yeast)) (UniProt P32657). The experiment is described as follows: ScCHD-1 Enzyme Inhibition Assay. Further: in the data most compounds retested in dose-response had high values. Type of experiment: functional. To be noted: 30 µM.
Chain of Chromo domain-containing protein 1 (Saccharomyces cerevisiae (strain ATCC 204508 / S288c) (Baker's yeast)) (P32657 whole entry, the tested form may be a part): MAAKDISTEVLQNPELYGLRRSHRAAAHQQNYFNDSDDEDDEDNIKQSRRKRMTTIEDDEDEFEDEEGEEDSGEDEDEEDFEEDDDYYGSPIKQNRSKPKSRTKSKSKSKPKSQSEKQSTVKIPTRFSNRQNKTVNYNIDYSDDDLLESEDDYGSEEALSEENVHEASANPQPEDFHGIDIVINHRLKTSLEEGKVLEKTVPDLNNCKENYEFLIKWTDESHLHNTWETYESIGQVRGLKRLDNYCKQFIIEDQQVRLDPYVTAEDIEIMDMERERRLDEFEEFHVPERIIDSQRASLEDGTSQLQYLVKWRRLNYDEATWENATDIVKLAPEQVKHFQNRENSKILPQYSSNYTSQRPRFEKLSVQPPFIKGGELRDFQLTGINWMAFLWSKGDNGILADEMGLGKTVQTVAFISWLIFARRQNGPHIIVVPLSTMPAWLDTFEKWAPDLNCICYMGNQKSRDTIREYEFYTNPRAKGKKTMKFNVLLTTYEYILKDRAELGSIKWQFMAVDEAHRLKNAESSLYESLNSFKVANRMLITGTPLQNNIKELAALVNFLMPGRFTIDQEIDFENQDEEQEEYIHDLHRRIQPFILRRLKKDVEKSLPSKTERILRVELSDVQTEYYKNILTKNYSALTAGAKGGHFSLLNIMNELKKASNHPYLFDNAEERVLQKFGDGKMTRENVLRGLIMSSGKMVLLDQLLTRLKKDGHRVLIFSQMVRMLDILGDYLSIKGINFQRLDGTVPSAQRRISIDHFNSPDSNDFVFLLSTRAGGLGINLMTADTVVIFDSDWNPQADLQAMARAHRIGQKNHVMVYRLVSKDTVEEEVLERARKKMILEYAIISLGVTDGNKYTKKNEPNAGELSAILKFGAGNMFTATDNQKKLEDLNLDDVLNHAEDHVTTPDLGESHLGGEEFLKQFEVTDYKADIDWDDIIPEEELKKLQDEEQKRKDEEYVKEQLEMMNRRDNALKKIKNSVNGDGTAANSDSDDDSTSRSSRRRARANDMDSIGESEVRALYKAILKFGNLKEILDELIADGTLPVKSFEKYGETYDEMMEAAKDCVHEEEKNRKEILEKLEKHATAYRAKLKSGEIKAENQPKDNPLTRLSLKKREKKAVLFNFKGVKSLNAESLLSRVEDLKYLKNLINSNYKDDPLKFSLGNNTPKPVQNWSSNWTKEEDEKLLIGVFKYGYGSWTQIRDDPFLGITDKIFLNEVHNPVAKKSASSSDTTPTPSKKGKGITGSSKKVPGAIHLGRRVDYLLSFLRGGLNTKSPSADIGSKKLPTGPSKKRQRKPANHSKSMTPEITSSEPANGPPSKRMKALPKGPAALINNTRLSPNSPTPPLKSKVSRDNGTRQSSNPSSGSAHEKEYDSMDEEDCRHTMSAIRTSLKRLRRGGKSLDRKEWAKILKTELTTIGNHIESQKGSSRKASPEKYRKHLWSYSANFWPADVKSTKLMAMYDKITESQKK

For some of these results: Measured potencies and affinities stand elsewhere.

Chain of Protein translocase subunit SecA (Escherichia coli (strain K12)) (P10408 whole entry): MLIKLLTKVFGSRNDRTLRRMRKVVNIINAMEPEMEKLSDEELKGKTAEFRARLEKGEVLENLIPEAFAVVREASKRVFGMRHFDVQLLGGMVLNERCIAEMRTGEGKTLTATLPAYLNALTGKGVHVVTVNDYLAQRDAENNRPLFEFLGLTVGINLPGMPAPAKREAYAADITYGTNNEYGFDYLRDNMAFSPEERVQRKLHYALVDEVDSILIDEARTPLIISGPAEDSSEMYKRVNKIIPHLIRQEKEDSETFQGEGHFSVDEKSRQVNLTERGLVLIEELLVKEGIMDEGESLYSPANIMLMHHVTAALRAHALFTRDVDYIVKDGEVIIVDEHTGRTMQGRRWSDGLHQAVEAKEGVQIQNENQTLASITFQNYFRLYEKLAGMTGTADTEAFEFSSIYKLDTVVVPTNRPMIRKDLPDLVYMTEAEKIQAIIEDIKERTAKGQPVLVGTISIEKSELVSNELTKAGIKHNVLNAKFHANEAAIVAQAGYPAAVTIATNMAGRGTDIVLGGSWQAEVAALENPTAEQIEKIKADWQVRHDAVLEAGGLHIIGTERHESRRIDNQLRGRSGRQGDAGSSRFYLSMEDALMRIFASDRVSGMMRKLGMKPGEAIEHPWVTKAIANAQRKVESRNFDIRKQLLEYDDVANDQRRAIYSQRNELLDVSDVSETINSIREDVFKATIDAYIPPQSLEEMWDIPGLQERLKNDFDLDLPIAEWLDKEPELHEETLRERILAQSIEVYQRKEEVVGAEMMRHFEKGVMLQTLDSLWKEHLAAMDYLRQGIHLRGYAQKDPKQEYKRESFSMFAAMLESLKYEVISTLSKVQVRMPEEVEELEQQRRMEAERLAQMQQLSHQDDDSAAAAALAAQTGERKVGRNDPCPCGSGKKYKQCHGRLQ

Consider `CC(=O)Nc1ccc(-n2ccc3nc(N4CCCC4)ncc3c2=O)cc1`, for which the Percent Effect in experiment [1] was -3.46%; in experiment [2], -9.33%; in experiment [3] it was 1.45%; in experiment [4], 1.82%; in the experiment with Trypanosoma cruzi, -2.36%; in experiment [5], 0.88%. Moreover, the Percent Effect was 3.14% in experiment [6]; -5.51% in the experiment filed under Homo sapiens; 1.06% in experiment [7]; -7.69% in experiment [8]; 3.54% in [9].

Regarding `Cc1nn(C)c(C)c1CC(=O)N1CCCC(n2cccn2)C1` (stereo unspecified), the Percent Effect in [1] was -2.93%; in [2], -5.26%; in [3], -2.25%; in experiment [4] it was -1.17%; with Trypanosoma cruzi it was 6.26%; in experiment [5], -5.4%. Also, the Percent Effect was 2.12% in experiment [6]; -14.2% in the experiment listed under Homo sapiens; 3.45% in experiment [7]; 3.7% in [8]; 0.321% in experiment [9].

In the case of `CCCC(C)(C)NC(=O)c1ccc(CC2CC(=O)NC2=O)cc1` (stereo unspecified), the Percent Effect in [1] is -8.33%; in experiment [2], 8.22%; in experiment [3], 6.89%; in experiment [4], 23.9%; in the experiment on Trypanosoma cruzi, 3.53%; in [5] it was 2.27%. The Percent Effect in [6] is 15.1%; in the experiment filed under Homo sapiens, 13.9%; in experiment [7], 3.23%; in experiment [8], 10%; in [9], -5.88%.

Consider `CN1CCCc2cc(NC(=O)N3CCOC(C(N)=O)C3)ccc21` (stereo unspecified), for which the Percent Effect in experiment [1] was 4.12%; in experiment [2] it was 21.9%; in experiment [3], 34.2%; in experiment [4] it was 5.33%; with Trypanosoma cruzi, 5.75%; in experiment [5], -1.2%. The Percent Effect in [6] was 10.5%; in the experiment filed under Homo sapiens, 14.3%; in [7], 8.33%; in [8], 21%; in [9] it was -3.37%.

Consider `Cc1n[nH]c(C)c1C1COCCN1C(=O)Cc1cccc(F)c1` (stereo unspecified), for which the Percent Effect in experiment [1] is 1.02%; in experiment [2], -2.74%; in [3], 2.69%; in experiment [4], 0.561%; in the experiment with Trypanosoma cruzi it was -6.46%; in experiment [5], 2.73%. The Percent Effect in [6] is 2.13%; in the experiment filed under Homo sapiens, -1.33%; in experiment [7] it was -1.07%; in [8], -2.5%; in experiment [9], -1.14%.

For the molecule `Cc1ccc(C(=O)CCC(=O)N2CCC(c3nncn3C)CC2)cc1`, the Percent Effect in experiment [1] was -8.28%; in experiment [2], 15.6%; in [3] it was -6.09%; in experiment [4] it was 19.9%; with Trypanosoma cruzi it was 5.24%; in experiment [5], 1.78%. Further, the Percent Effect in [6] is 11.3%; in the experiment filed under Homo sapiens, 9.84%; in experiment [7], 5.83%; in experiment [8], 24.4%; in experiment [9], -1.85%.

Regarding `Cc1ccsc1-c1nnc(C2CCN(Cc3ccc(F)cc3)CC2)o1`, the Percent Effect in [1] is -4.79%; in [2], -9.46%; in [3], 14.3%; in experiment [4] it was 4.24%; with Trypanosoma cruzi, 7.31%; in experiment [5] it was -4.87%. Besides, the Percent Effect in experiment [6] is 10.8%; in the experiment filed under Homo sapiens it was -11.7%; in experiment [7], 3.23%; in experiment [8], 3.9%; in experiment [9], -15.5%.

Regarding `O=C(c1ccncc1)N1Cc2ccccc2OC2(CCOCC2)C1`, the Percent Effect was -2.73% in experiment [1]; 9.46% in [2]; 10.5% in experiment [3]; 1.54% in [4]; 0.395% with Trypanosoma cruzi; -5.8% in experiment [5]. In addition, the Percent Effect in [6] was 16.1%; in the experiment listed under Homo sapiens, 7.47%; in experiment [7], 4.3%; in [8], 6.49%; in experiment [9] it was -15.3%.

For `Cc1cc(CN2CCN(C(=O)C(C)C)[C@@H]3CS(=O)(=O)C[C@@H]32)ccc1F`, the Percent Effect in experiment [1] is -4.05%; in experiment [2], 6.94%; in experiment [3] it was -6.22%; in [4], -3.08%; with Trypanosoma cruzi, -0.486%; in [5], 5.3%. Further, the Percent Effect was 14.7% in [6]; -3.72% in the experiment filed under Homo sapiens; 7.37% in experiment [7]; 12.8% in [8]; -2.86% in experiment [9].

With `Cn1cnc(S(=O)(=O)NCCN2CCCCCC2=O)c1Cl`, the Percent Effect is -8.78% in experiment [1]; 5.41% in experiment [2]; -41.8% in experiment [3]; 6.15% in experiment [4]; -3.87% in the experiment with Trypanosoma cruzi; -0.802% in [5]. The Percent Effect in experiment [6] was 0.721%; in the experiment listed under Homo sapiens, 17.8%; in experiment [7], -0.493%; in [8], -6.17%; in experiment [9], -8.21%.

In the case of `CCn1c(CN2CCCN(C(=O)OC)CC2)nc2c(F)cccc21`, the Percent Effect in [1] was -2.85%; in experiment [2], 15.8%; in experiment [3], -5.17%; in experiment [4] it was 7.02%; in the experiment on Trypanosoma cruzi, -3.95%; in [5] it was 8.81%. In addition, the Percent Effect in experiment [6] was 9.69%; in the experiment filed under Homo sapiens, -5.04%; in experiment [7], 6.37%; in [8], 12.2%; in experiment [9], -4.43%.
